The panel holds about 83,000 compounds, 20% with a hit somewhere; the sample as a whole holds those more often.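 Values shown are percent growth following 48 h exposure of cells in 96-well plates to a single concentration of compound; below 10 was considered active.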 Values without a mark were called inactive. Calls of active or inactive are those of the source.
Experiments:
Experiment in all cases: NCI-60 one-dose screen, 48 h (100 = growth as untreated, 0 = no growth, -100 = all killed)
Conditions in all cases: 10 µM unless noted
NCI-H23 lung = test system: NCI-H23 lung
NCI-H226 lung = test system: NCI-H226 lung
NCI-H322M lung = test system: NCI-H322M lung
HOP-62 NSCLC = test system: HOP-62 NSCLC
NCI-H460 lung = test system: NCI-H460 lung
HOP-92 NSCLC = test system: HOP-92 NSCLC
NCI-H522 lung = test system: NCI-H522 lung
A549/ATCC NSCLC = test system: A549/ATCC NSCLC
786-0 renal = test system: 786-0 renal
COLO 205 colon = test system: COLO 205 colon
DU-145 prostate = test system: DU-145 prostate
K-562 leukemia = test system: K-562 leukemia
MALME-3M melanoma = test system: MALME-3M melanoma
MDA-MB-231 breast = test system: MDA-MB-231 breast
RXF 393 renal = test system: RXF 393 renal
SF-268 CNS = test system: SF-268 CNS
SF-295 CNS = test system: SF-295 CNS
SF-539 CNS = test system: SF-539 CNS
UACC-257 melanoma = test system: UACC-257 melanoma
M14 melanoma = test system: M14 melanoma

Compound `O=C1OC(c2ccccc2)C(O)=C1c1ccccc1` (centres undefined) has a growth (NCI-H23 lung) of 115%, a growth (NCI-H226 lung) of 100% and a growth (NCI-H322M lung) of 130%. For the same compound, the growth (HOP-62 NSCLC) was 122%, the growth (NCI-H460 lung) was 113% and the growth (HOP-92 NSCLC) was 96.4%. For the same compound, the growth (NCI-H522 lung) was 110%, the growth (A549/ATCC NSCLC) was 86.6% and the growth (786-0 renal) was 116%. The growth (COLO 205 colon) was 120%, the growth (DU-145 prostate) was 112% and the growth (K-562 leukemia) was 110%. It also gave a growth (MALME-3M melanoma) of 116%, a growth (MDA-MB-231 breast) of 104% and a growth (RXF 393 renal) of 111%. It also gave a growth (SF-268 CNS) of 96.4%, a growth (SF-295 CNS) of 109% and a growth (SF-539 CNS) of 102%. For the same compound, the growth (UACC-257 melanoma) was 95.2% and the growth (M14 melanoma) was 111%.
`COc1ccc(-c2cc(Nc3ccnc(N4CCOCC4)n3)on2)cc1` gave a growth (NCI-H23 lung) of 36.8%, a growth (NCI-H226 lung) of 31.8% and a growth (NCI-H322M lung) of 47.1%. The growth (HOP-62 NSCLC) was 40.9%, the growth (NCI-H460 lung) was 14.5% and the growth (HOP-92 NSCLC) was 74.8%. The growth (NCI-H522 lung) was 4.99% (active), the growth (A549/ATCC NSCLC) was 30.4% and the growth (786-0 renal) was 35.6%. For the same compound, the growth (COLO 205 colon) was 2.68% (active), the growth (DU-145 prostate) was 19.6% and the growth (K-562 leukemia) was 13.1%. For the same compound, the growth (MALME-3M melanoma) was 87.2%, the growth (MDA-MB-231 breast) was 57.9% and the growth (RXF 393 renal) was -6.95% (active). For the same compound, the growth (SF-268 CNS) was 62.6%, the growth (SF-295 CNS) was 39.3% and the growth (SF-539 CNS) was -31.9% (active). It also gave a growth (UACC-257 melanoma) of 72.7%.
With `Fc1ccc2[nH]cc(SSc3c[nH]c4ccc(F)cc34)c2c1` the growth (NCI-H23 lung) was 45.9%, the growth (NCI-H226 lung) was 52% and the growth (NCI-H322M lung) was 89.7%. The growth (HOP-62 NSCLC) was 31.7%, the growth (NCI-H460 lung) was 30.5% and the growth (HOP-92 NSCLC) was -27.9% (active). For the same compound, the growth (NCI-H522 lung) was 0.948% (active), the growth (A549/ATCC NSCLC) was 19.3% and the growth (786-0 renal) was 60.8%. The growth (COLO 205 colon) was 40.9%, the growth (DU-145 prostate) was 90.4% and the growth (K-562 leukemia) was 23.2%. It also gave a growth (MALME-3M melanoma) of 83.6%, a growth (MDA-MB-231 breast) of 42.7% and a growth (RXF 393 renal) of 14.4%. For the same compound, the growth (SF-268 CNS) was 17.7%, the growth (SF-295 CNS) was -17.2% (active) and the growth (SF-539 CNS) was 36.8%. For the same compound, the growth (UACC-257 melanoma) was 78.7%.
`O=C1/C(=C/N2N=C(c3ccc4ccccc4c3)CC2c2ccccc2O)SC(=S)N1c1cccnc1` (centres undefined) gave a growth (NCI-H23 lung) of 43.3%, a growth (NCI-H226 lung) of 31.7% and a growth (NCI-H322M lung) of 46%. For the same compound, the growth (HOP-62 NSCLC) was 25.2%, the growth (NCI-H460 lung) was 15.3% and the growth (HOP-92 NSCLC) was 77%. For the same compound, the growth (NCI-H522 lung) was 21.1%, the growth (A549/ATCC NSCLC) was 18.8% and the growth (786-0 renal) was 14%. The growth (COLO 205 colon) was 27.3%, the growth (DU-145 prostate) was 24.8% and the growth (K-562 leukemia) was 10.9%. The growth (MALME-3M melanoma) was 79.5%, the growth (MDA-MB-231 breast) was 53% and the growth (RXF 393 renal) was -8.6% (active). For the same compound, the growth (SF-268 CNS) was 31.9%, the growth (SF-295 CNS) was 10.5% and the growth (SF-539 CNS) was -26.2% (active). For the same compound, the growth (UACC-257 melanoma) was 69.1%.
For `COc1cc2c(cc1-c1c(C)noc1C)ncc1nc(C3CCCCC3)n([C@H](C)COC(F)F)c12`, the growth (NCI-H23 lung) was 59.9%, the growth (NCI-H226 lung) was 53.5% and the growth (NCI-H322M lung) was 40.3%. It also gave a growth (HOP-62 NSCLC) of 39.4%, a growth (NCI-H460 lung) of 53.2% and a growth (HOP-92 NSCLC) of 34.9%. The growth (NCI-H522 lung) was 25.2%, the growth (A549/ATCC NSCLC) was 33.4% and the growth (786-0 renal) was 48.7%. The growth (COLO 205 colon) was 24.7%, the growth (DU-145 prostate) was 63.8% and the growth (K-562 leukemia) was 24.6%. For the same compound, the growth (MALME-3M melanoma) was 69.3%, the growth (MDA-MB-231 breast) was 41.9% and the growth (RXF 393 renal) was 52.6%. For the same compound, the growth (SF-268 CNS) was 58.8%, the growth (SF-295 CNS) was 52.4% and the growth (SF-539 CNS) was 34.7%. For the same compound, the growth (UACC-257 melanoma) was 31.4%.
`Cn1cccc1-c1nc2c3c(ccc2[nH]1)C(=O)c1ccccc1C3=O` showed a growth (NCI-H23 lung) of 85.3%, a growth (NCI-H226 lung) of 86.2% and a growth (NCI-H322M lung) of 81.8%. The growth (HOP-62 NSCLC) was 102%, the growth (NCI-H460 lung) was 87.2% and the growth (HOP-92 NSCLC) was 89%. The growth (NCI-H522 lung) was 73.6%, the growth (A549/ATCC NSCLC) was 87.9% and the growth (786-0 renal) was 103%. It also gave a growth (COLO 205 colon) of 120%, a growth (DU-145 prostate) of 101% and a growth (K-562 leukemia) of 73.8%. For the same compound, the growth (MALME-3M melanoma) was 90.5%, the growth (MDA-MB-231 breast) was 88.6% and the growth (RXF 393 renal) was 93%. For the same compound, the growth (SF-268 CNS) was 97.8%, the growth (SF-295 CNS) was 97.9% and the growth (SF-539 CNS) was 90.7%. The growth (UACC-257 melanoma) was 94.3%.
`COc1ccc(-c2nc3ccc(-c4nc5ccc(N6CCN(c7ccc(F)cc7)CC6)cc5[nH]4)cc3[nH]2)cc1OC` showed a growth (NCI-H23 lung) of 60.7%, a growth (NCI-H226 lung) of 66.6% and a growth (NCI-H322M lung) of 88.5%. It also gave a growth (HOP-62 NSCLC) of 75.6%, a growth (NCI-H460 lung) of 71.1% and a growth (HOP-92 NSCLC) of 63.6%. It also gave a growth (NCI-H522 lung) of 45.3%, a growth (A549/ATCC NSCLC) of 77.3% and a growth (786-0 renal) of 79.5%. The growth (COLO 205 colon) was 30.4%, the growth (DU-145 prostate) was 80.3% and the growth (K-562 leukemia) was 17.7%. For the same compound, the growth (MALME-3M melanoma) was 43.9%, the growth (MDA-MB-231 breast) was 107% and the growth (RXF 393 renal) was 68.6%. It also gave a growth (SF-268 CNS) of 82.6%, a growth (SF-295 CNS) of 76% and a growth (SF-539 CNS) of 68.2%. It also gave a growth (UACC-257 melanoma) of 104% and a growth (M14 melanoma) of 61.8%.
`O=C(COc1cccc(/C=C2\COc3ccccc3C2=O)c1)Nc1nccs1` showed a growth (NCI-H23 lung) of 13.4%, a growth (NCI-H226 lung) of 95.4% and a growth (NCI-H322M lung) of 99.3%. For the same compound, the growth (HOP-62 NSCLC) was 83.3%, the growth (NCI-H460 lung) was 87.9% and the growth (HOP-92 NSCLC) was -3.51% (active). For the same compound, the growth (NCI-H522 lung) was -30.5% (active), the growth (A549/ATCC NSCLC) was 101% and the growth (786-0 renal) was 95.5%. For the same compound, the growth (COLO 205 colon) was 87.3%, the growth (DU-145 prostate) was 96.6% and the growth (K-562 leukemia) was -80.5% (active). For the same compound, the growth (MALME-3M melanoma) was 54.2%, the growth (MDA-MB-231 breast) was 83.7% and the growth (RXF 393 renal) was 48.3%. For the same compound, the growth (SF-268 CNS) was 70.1%, the growth (SF-295 CNS) was 112% and the growth (SF-539 CNS) was 83.7%. It also gave a growth (UACC-257 melanoma) of 86%.
